Reference: PubChem BioAssay (EPA / NIEHS)
The source made the active and inactive calls. How the source made its calls: active means hit-call score of the fitted dose curve at least 0.9, where 1 is the maximum; inactive means score below 0.9.

Assay: ATG_ISRE_CIS: Attagene CIS-FACTORIAL HepG2 Assay for human Interferon Regulatory Factor 1 (IRF1) binding to an Interferon-Stimulated Response Element (ISRE) (AID 2282948)
Settings: HepG2 ISRE cis-reporter (Attagene), mRNA transcription readout; actives raise or lower the signal
Method: ATG_CIS is a cell-based, multiplexed-readout assay that uses HepG2, a human liver cell line, with measurements taken at 24 hours after chemical dosing in a 24-well plate.ATG_ISRE_CIS is one of 52 assay component(s) measured or calculated from the ATG_CIS assay. It is designed to make measurements of mRNA induction, a form of inducible reporter, as detected with fluorescence intensity signals by Reverse transcription polymerase chain reaction (RT-PCR) and Capillary electrophoresis technology.Data from the assay component ATG_ISRE_CIS was analyzed into 1 assay endpoint. This assay endpoint, ATG_ISRE_CIS, was analyzed with bidirectional fitting relative to DMSO as the negative control and baseline of activity. Using a type of inducible reporter, measures of mRNA for gain or loss-of-signal activity can be used to understand the reporter gene at the transcription factor-level as they relate to the gene IRF1. Furthermore, this assay endpoint can be referred to as a primary readout, because this assay has produced multiple assay endpoints where this one serves a reporter gene function. To generalize the intended target to other relatable targets, this assay endpoint is annotated to the dna binding intended target family, where the subfamily is interferon regulatory factors.
Human liver HepG2 cells are transiently transfected with multiple reporter transcription units (MRTUs) in 6-well plates using FuGene 6 reagent (Roche; 3 ml FuGene/1 mg DNA). The MRTU constructs are regulated by a cis-regulating element (promoter). […] A major difference between the CIS and TRANS system is that in CIS activities of endogenous TFs are measured, whereas the TRANS assay evaluates changes in activities of exogenous, chimeric NR-Gal4 proteins. […] At the end of 24 hour incubation, total RNA was isolated using TriZol reagent (Invitrogen). The isolated RNA is then reverse-transcribed using oligo(dT) primer and Mo-MLV reverse transcriptase (Invitrogen) with DNAse I (Ambion) treatment for 30 min. The one-tenth of the produced cDNA was amplified by PCR using Taq DNA polymerase (Invitrogen) and two reporter sequence-specific primers. The PCR products were fluorescently labeled by primer extension with 6-arboxyfluorescein (6-FAM) 5'-labeled reporter sequence-specific primer (2 min at 95 C, 20 s at 68 C and 10 min at 72 C) and these products were digested with 5U of HpaI (New England Biolabs) for 2h at 37 C. The fragments were purified using Qiaquick PCR columns (Qiagen), analyzed on an ABI 3130xL genetic analyzer (Applied Biosystems) with peak positions identified by using a set of X-rhodamine (ROX)-labeled MapMarker1000 molecular weight standards (BioVentures). The raw capillary electrophoresis data was processed using Attagraph software (Attagene).

SMILES	outcome	AC50
Cc1cccc(Nc2ccccc2)c1	inactive	
CCCN(CCC)S(=O)(=O)c1ccc(C(=O)O)cc1	inactive	
CCC(=O)OCCOc1ccccc1	inactive	
CCCCCCC(=O)c1ccccc1	inactive	
O=C1NC2NC(=O)NC2N1 (stereo not given)	inactive	
C=Cc1ccncc1		55.9 µM (active)
CCc1ncc(C)[nH]1	inactive	
C=C1CC[C@H](O)C/C1=C/C=C1\CCC[C@]2(C)[C@@H]([C@H](C)/C=C/[C@H](C)C(C)C)CC[C@@H]12	inactive	
CC=Cc1ccc(OCC)c(O)c1	inactive	
CCCCOC(=O)CCCCCCCC(=O)OCCCC	inactive	
O=CN1CCOCC1	inactive	
CC(=O)NCCO	inactive	
Cc1ccc(S(N)(=O)=O)cc1	inactive	
CC(=O)c1ccccn1	inactive	
CCCCCCCCCCCC(=O)OC[C@@H](O)[C@H]1OC[C@H](O)[C@H]1O	inactive	
C[C@H]1O[C@@H](O[C@H]2[C@@H](O)C[C@H](O[C@H]3[C@@H](O)C[C@H](O[C@H]4CC[C@@]5(C)[C@H](CC[C@@H]6[C@@H]5C[C@@H](O)[C@]5(C)[C@@H](C7=CC(=O)OC7)CC[C@]65O)C4)O[C@@H]3C)O[C@@H]2C)C[C@H](O)[C@@H]1O		0.179 µM (active)
OCCOCCN1CCN(C2=Nc3ccccc3Sc3ccccc32)CC1		152 µM (active)
COc1ccc(OC)c(N=Nc2c(O)ccc3ccccc23)c1	inactive	
O=P(O)(O)O	inactive	
C=C(C)C(=O)OCC(CC)(COC(=O)C(=C)C)COC(=O)C(=C)C	inactive	

SMILES	outcome	AC50
O=[N+]([O-])c1ccc(O)cc1C(F)(F)F		48 µM (active)
C#CC(C)(O)CC(C)C (stereo not given)	inactive	
C=CC(C)C#N (stereo not given)	inactive	
CN(C)C(=O)Nc1ccc(Oc2ccc(Cl)cc2)cc1	inactive	
CCNCCO	inactive	
NCC1CCCC(CN)C1 (stereo not given)	inactive	
COC(=O)Nc1ccc(Cl)c(Cl)c1		30.7 µM (active)
C=CC(=O)OCCCC	inactive	
CCCCCCCC(=O)OCC(O)CO (stereo not given)	inactive	
COC(=O)C=C(C)CCC=C(C)C	inactive	
C=CCN(CC=C)CC=C	inactive	
Cc1ccc(N)c(S(=O)(=O)O)c1	inactive	
Nc1ccccc1[N+](=O)[O-]	inactive	
Cc1ccc(C)o1	inactive	
C=CCCC(=O)/C=C/C1C(C)=CCCC1(C)C (stereo not given)	inactive	
CCOC(=O)[C@@H](C)Oc1ccc(Oc2nc3ccc(Cl)cc3o2)cc1	inactive	
OCC(O)c1ccccc1 (stereo not given)	inactive	
CCCCCCC(C)Nc1ccc(Nc2ccccc2)cc1 (stereo not given)	inactive	
CCCCCCCCCCCCCCN(CCO)CCO	inactive	
CCCCC1CCC(O)CC1 (stereo not given)	inactive	
